Our source for the INHIBITION values is ChEMBL document CHEMBL4513216, “Probing the Open Global Health Chemical Diversity Library for Multistage-Active Starting Points for Next-Generation Antimalarials” (ACS Infect Dis, 2020).

Screen size: about 69,000 compounds; about 8,600 (12%) showed an effect of 50% or more. Only a selection was taken, and strong results are over-represented in it overall.

In this assay the test system is Plasmodium berghei. In words: Screen against P. berghei liver stage (PbLuc), transformed with Luciferase, at 10uM. Type of assay: functional, HepG2. The note with it: tested at 10 uM.
On to `Cc1cc(CN2C[C@@H]3CN(C(=O)c4cccn4C)CCO[C@@H]3C2)no1`, for which the INHIBITION is given as 89.3%.

`CCOc1ccc(S(=O)(=O)NCc2cccnc2N(C)C)cc1`: the INHIBITION was found to be 67.5%.

Consider `Cc1ccc(F)cc1S(=O)(=O)NCc1cccnc1N(C)C`, for which the INHIBITION is given as 49.3%.

`COc1ccc(CCN2CCCC(CN(C)Cc3[nH]cnc3C)C2)cc1` (stereo not given): the INHIBITION was 16.3%.

With `CS(=O)(=O)NC[C@H]1OC[C@@H]2CCN(CCc3ccccc3)C[C@@H]21`, the INHIBITION was 43.4%.

As to `Cc1ccccc1Oc1ncccc1CNS(C)(=O)=O`, the INHIBITION came to 0.139%.

On to `Cc1noc(COCC(=O)Nc2ccc(Br)c(C)n2)n1`, for which the INHIBITION was determined as 10.7%.

For the compound `CN(Cc1ccco1)Cc1ccccc1CNC(=O)c1csnn1`, the INHIBITION was found to be 46.4%.

In the case of `Cc1ccc(OCC(O)CN2CCC(Cn3cccn3)CC2)cc1` (stereo not given), the INHIBITION is on record as 28.5%.

On to `CC(=O)NCCNC(=O)NCc1ccc(Br)cc1Cl`, for which the INHIBITION is given as 4.41%.

Consider `CC(=O)N1CCCC(C(=O)N2CCN(c3cnn(C)c(=O)c3)CC2)C1` (stereo not given), for which the INHIBITION is 16.6%.

On to `Cc1ncsc1-c1nnc(C2CCN(Cc3cccc(Cl)c3)CC2)o1`, for which the INHIBITION was -6.3%.

Regarding `N#Cc1ccc(CNC(=O)NC2CCN(CC(F)F)CC2)cc1`, the INHIBITION stood at 26.1%.

Turning to `Cc1nc(N)c2ccc(C3CCCN3)nc2n1` (stereo not given), the INHIBITION is listed as 26.55%.

In the case of `Cc1ccc2c(c1)C(=O)NCC1(CCN(C(=O)c3cnccn3)CC1)O2`, the INHIBITION is recorded as -32.2%.

Turning to `NC(=O)C1CCCN1C(=O)c1cccc2c1OCO2` (stereo not given), the INHIBITION is -27.3%.

Take `CC(O)CN1CCC(CN(C)CCC(=O)NC2CCCCC2)CC1` (stereo not given): the INHIBITION amounted to 19.7%.

In the case of `CSc1nsc(NC(=O)N(C)Cc2ccc3c(c2)OCO3)n1`, the INHIBITION was -29.6%.

Consider `NCCn1nc(C2CCN(C(=O)Cc3ccccc3)C2)c2nccnc21` (stereo not given), for which the INHIBITION is listed as 30.4%.

`CN(C)CCn1c2c(ccc1=O)CCN(C(=O)c1cccs1)CC2`: the INHIBITION is listed as 13.5%.

Consider `OC1CCN(Cc2ccc(CNc3ncc(Cl)cc3F)cc2)CC1`, for which the INHIBITION came to 63.7%.

On to `O=C(c1csc(C2CC2)n1)N1CCCCC1Cn1cccn1` (stereo not given), for which the INHIBITION turned out to be 52.5%.

`Fc1cccc(CN2CCC(c3noc(-c4ccccn4)n3)CC2)c1F`: the INHIBITION came out at -6.73%.

With `COCCCNC(=O)c1cc(-c2cnc(N3CCOCC3)nc2)cn1C`, the INHIBITION was found to be 38.1%.

With `Cn1c(CO)nnc1SCc1c(F)cccc1Br`, the INHIBITION is on record as 15.5%.

In the case of `Cc1nnc([C@H]2C[C@@H]3CCN(Cc4ccc(C)o4)C[C@H]3O2)[nH]1`, the INHIBITION is reported as 31.7%.

Take `Cc1csc(N2CCN(CC(=O)Nc3cccnc3)CC2C)n1` (stereo not given): the INHIBITION is recorded as 11.9%.

Consider `COCc1nc(C(=O)N2CCCC2c2ccncc2)cs1` (stereo not given), for which the INHIBITION was determined as 29.7%.

For the compound `COCCNC(=O)C1CN(Cc2ccsc2)Cc2ccnn2C1` (stereo not given), the INHIBITION was 5.36%.

Take `CCOC(=O)C1(Cc2cccc(OC)c2)CCN(Cc2ccon2)CC1`: the INHIBITION came to 55.7%.

`Cc1ccn(-c2ccnc(N3CCC(N4CCCCC4)CC3)n2)n1`: the INHIBITION was determined as -13%.

In the case of `CNCC(=O)N1CCCC(c2cccc(Nc3nc(C)cc(C)n3)n2)C1` (stereo not given), the INHIBITION is 33%.

Take `O=C(NCC1CC1)[C@@H]1C[C@@H]2CCN(Cc3ccoc3)C[C@@H]2O1`: the INHIBITION worked out at -10.3%.

Take `Cc1ccc(C2CCCN2S(=O)(=O)N(C)CCc2ccccn2)o1` (stereo not given): the INHIBITION is listed as -17.35%.

Take `CCN(CC)C(=O)CS(=O)(=O)c1cc(OC)c(OC)cc1C`: the INHIBITION is recorded as -48.3%.

In the case of `Cn1cccc1C(=O)N1CCc2c(CNS(C)(=O)=O)cncc2C1`, the INHIBITION stood at -7.29%.

For the compound `c1csc(-c2noc(C3CN(Cc4ccc5c(c4)CCO5)C3)n2)c1`, the INHIBITION is given as 52.5%.

For `COC(=O)C(C)(C)NC(=O)c1cnc(C(C)(C)C)s1`, the INHIBITION stood at 25.1%.

For `c1cc(-c2cnccn2)cc(-c2ccn(CCN3CCCCC3)n2)c1`, the INHIBITION is 5.38%.

As to `CCN1CCC2(CCC1=O)CN(C1CCOCC1)CCN2C` (stereo not given), the INHIBITION is given as -10.9%.

For the compound `COCCNC(=O)CN(C)C(C)c1nc(C)no1` (stereo not given), the INHIBITION is listed as 58.5%.

Turning to `CCn1ncc2c1C(COCC1CC1)N(C(=O)c1ccncn1)CC2` (stereo not given), the INHIBITION is listed as 9.34%.

For `CN(C)c1cc(C(=O)N2CCN(c3nccs3)CC2)ccn1`, the INHIBITION was -43.9%.

Take `COc1ccccc1CN(C)C(=O)CN1CC(n2nc(C)cc2C)C1`: the INHIBITION was 89.4%.

As to `O=c1c(NCc2ccncc2)c(NCC(O)CN2CCOCC2)c1=O` (stereo not given), the INHIBITION came out at 50.8%.

For `Cc1ccccc1CSc1nc(N)cc(N2C[C@H](O)[C@@H](N(C)C)C2)n1`, the INHIBITION was found to be 58.2%.

Turning to `O=C(c1cc[nH]n1)N1CCc2cc(Br)sc2C1`, the INHIBITION worked out at 24.2%.

For the compound `O=C(NC1CC1)C(c1ccccc1)N1CCN(Cc2ccc(Cl)s2)CC1` (stereo not given), the INHIBITION is recorded as -65%.

For `CCc1noc(C(C)N2CCC(O)CC2)n1` (stereo not given), the INHIBITION is recorded as 37.9%.

As to `CN(Cc1ccncn1)C(=O)C1(Oc2ccc(Cl)cc2)CCNCC1`, the INHIBITION stood at 53.3%.

As for `O=C(NC[C@H]1OC[C@@H](NC2CCCCC2)[C@@H]1O)Nc1ccccc1`, the INHIBITION was determined as 26%.

For `CC(C)CN1CCN(C(=O)c2ccncc2F)Cc2cccnc21`, the INHIBITION is given as -18.4%.

Take `COCCn1nc(C(=O)N(C)Cc2cnn(C)c2)ccc1=O`: the INHIBITION was 36.3%.

Take `CCCn1cc2c(C(F)F)cc(SCC(=O)O)nc2n1`: the INHIBITION amounted to 32.3%.

Consider `N#Cc1c(C2CC2)cc(-c2ccc(F)c(F)c2)nc1N`, for which the INHIBITION amounted to -42.8%.
